HCMV inh: inhibitors of human cytomegalovirus; HFF cells, HCMV-luciferase reporter, 72 h; active compounds read low; activity change, negative = inhibition, % at 57.5 µM; 410,000 tested, 4.5% active; AID 1259415; in the data active = activity change below about -60%; inconclusive = no clear call, values can overlap the other calls; inactive = above about -39%
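Two-dose cell screen: HFF monolayers treated with compounds and infected with luciferase-expressing HCMV at 1 PFU/cell, 72 h at 37C, then lysed for luciferase measurement.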
Marburg entry inh: blocks Marburg virus binding to or entry into cells; 300,000 tested, 1.8% active; Potency, µM (titrated, usually from 37.8 µM), inactives show at the highest dose activity change, negative = inhibition, usual class: inhibitors; AID 540276; Marburg virus pseudotyped entry inhibition, cell reporter; calls by dose curve; tested in HEK293 cells; also: potency is read from the fitted curve at half-maximal effect
Vaccinia mCherry: vaccinia inhibition (mCherry reporter) | Vaccinia virus mCherry reporter infection, fluorescence | Potency, µM (highest dose often 36.5 µM), without a hit: at the top dose activity change, negative = inhibition, actives largely listed as inhibitors | 310,000 tested, 0.63% active; calls by dose curve; tested in A549 cells; also: potency is read from the fitted curve at half-maximal effect; nearly all actives have a fitted effect of over 35% in size
FMDV inh: blocks foot and mouth disease virus. FMDV antiviral cell-based qHTS. Potency, µM (top dose mostly 57.9 µM), inactives show top-dose activity change, negative = inhibition, actives largely listed as inhibitors. 410,000 tested, 1.2% active. AID 1159524; calls by dose curve; tested in HEK293T cells; also: read-out not given here; potency is read from the fitted curve at half-maximal effect; nearly all actives have a fitted effect of over 45% in size
VACV Venus inh: inhibitors of vaccinia virus (Venus reporter). Vaccinia virus Venus reporter expression, fluorescence. Potency, µM (titrated, usually from 36.5 µM), inactives show at the top dose activity change, negative = inhibition, usual class: inhibitors. 330,000 tested, 0.46% active. AID 720580; calls by dose curve; tested in A549 cells; also: potency is read from the fitted curve at half-maximal effect; nearly all actives have a fitted effect of over 30% in size
Lassa entry inh: blocks Lassa virus binding to or entry into cells | Lassa virus pseudotype entry inhibition, cell reporter | Potency, µM (highest dose often 37.9 µM), without a hit: at the top dose activity change, negative = inhibition, hits mostly inhibitors | 300,000 tested, 1.2% active | AID 540256; calls by dose curve; tested in HEK293 cells; also: potency is read from the fitted curve at half-maximal effect; nearly all actives have a fitted effect of over 50% in size
Numbers without * were called inactive; [ ] = another dose, or the depositor's remark. Rows were chosen to be rich in hits. Some 6.5% of all compounds tested hit in one or more screens of this group. % is scaled to controls: 0 for no effect and ±100 for the full control effect.

How did C=CC(=O)Nc1ccc(N(C)c2ccnc(Nc3ccc(N4CCN(C)CC4)cc3)n2)cc1 do in these assays?
HCMV inh: 83.2; Vaccinia mCherry: 6.31µM*; FMDV inh: 0.0%; VACV Venus inh: 7.94µM*

Results for O=C(COC(=O)Cc1ccsc1)Nc1ccc(Br)cc1F ?
HCMV inh: 20.6; Marburg entry inh: inconclusive; Vaccinia mCherry: -10.6%; FMDV inh: -9.9%; VACV Venus inh: 1.0%; Lassa entry inh: 19.7%

Results for C/C(=N\NC(=O)c1cc2c(s1)CCC(C)C2)c1ccncc1 (stereo unspecified) ?
HCMV inh: inconclusive; Marburg entry inh: inconclusive; Vaccinia mCherry: -17.9%; FMDV inh: 0.0%; VACV Venus inh: -11.1%; Lassa entry inh: 2.1%

What do the screens show for `Cc1nc2ncnn2c(N2CCCC(C(=O)Nc3ccc4c(c3)CCC4)C2)c1C` (stereo unspecified)?
HCMV inh: -101.1*; Marburg entry inh: inconclusive; FMDV inh: 25.1µM*; Lassa entry inh: inconclusive

What do the screens show for `CCOc1ccc(-n2cc(-c3ccccc3)c3c(NCCc4ccccc4)ncnc32)cc1`?
HCMV inh: -10.3; Vaccinia mCherry: -13.5%; FMDV inh: -10.1%; VACV Venus inh: -9.8%; Lassa entry inh: -21.4%[46.1 µM]

What do the screens show for `CCN(CC)CCCN(C(=O)c1cccc(C)c1)c1nc(-c2ccc(OC)cc2)cs1`?
HCMV inh: -94.7*; FMDV inh: 2.4%

How did Cc1cc(Br)ccc1NC(=O)CN(C)C(=O)C1CCN(c2ncnc3sc(C)c(C)c23)CC1 do in these assays?
HCMV inh: -83.4*; Marburg entry inh: inconclusive; Vaccinia mCherry: inconclusive; FMDV inh: inconclusive; VACV Venus inh: inconclusive; Lassa entry inh: inconclusive

What do the screens show for `COC(=O)C1=C[C@@]2(c3ccc(F)cc3[C@@H](OC)[C@@H]2C)[C@@H]2C=C[C@H]1C2`?
Marburg entry inh: 2.1%[14.2 µM]

How did Cc1oc(-c2ccc3c(c2)OCCO3)cc1C(=O)NC(Cc1ccccc1)C(=O)O (stereo unspecified) do in these assays?
HCMV inh: -16.5; Marburg entry inh: -12.3%[46.1 µM]; Vaccinia mCherry: 3.4%; FMDV inh: 40.1%; VACV Venus inh: 11.6%; Lassa entry inh: 4.0%

How did CCC(C)(C)c1ccc(OCCCC[n+]2ccccc2)c(C(C)(C)CC)c1 do in these assays?
HCMV inh: -98.4*; FMDV inh: 31.6µM*

Results for Cc1ccc(-n2c(=O)c3c(c4cc(C)ccc4n3C)n(CC(=O)Nc3c(C)cccc3C)c2=O)cc1 ?
HCMV inh: 20.5; Vaccinia mCherry: -11.2%; FMDV inh: 0.8%; VACV Venus inh: -7.9%; Lassa entry inh: 11.2%[46.1 µM]

What do the screens show for `CC(C)NC(=O)C1CCN(C(=O)c2cc3sccc3n2Cc2ccc(Cl)cc2)CC1`?
Marburg entry inh: inconclusive; Vaccinia mCherry: -6.5%; FMDV inh: 15.8µM*; VACV Venus inh: -23.5%

How did Cc1ccc(NC(=O)Cc2ccccc2F)cc1S(=O)(=O)N1CCCCCC1 do in these assays?
HCMV inh: -77.8*; FMDV inh: -10.8%

What do the screens show for `COc1cc2cc(-c3ccc(OC)c(OC)c3C)nc(N)c2cc1OC`?
HCMV inh: -92.0*; Marburg entry inh: inconclusive; Vaccinia mCherry: inconclusive; FMDV inh: -9.7%; VACV Venus inh: -29.0%; Lassa entry inh: inconclusive

What do the screens show for `O=C(CCCN1C(=O)/C(=C/c2ccccc2Cl)SC1=S)Nc1cccnc1`?
HCMV inh: inconclusive; FMDV inh: -6.4%

Results for COc1ccccc1-c1cc(C(F)(F)F)nc(S(=O)(=O)CCCC(=O)Nc2ccccc2F)n1 ?
HCMV inh: -102.5*; Marburg entry inh: inconclusive; Vaccinia mCherry: -22.6%[7.34 µM]; FMDV inh: inconclusive; VACV Venus inh: -14.5%[7.34 µM]; Lassa entry inh: inconclusive

What do the screens show for `C=C(C)C(=O)Oc1ccc(N2C(=O)[C@@H]3C4C=CC(C4)[C@@H]3C2=O)cc1`?
HCMV inh: -5.1; Marburg entry inh: -1.4%; Vaccinia mCherry: -16.3%; FMDV inh: -25.1%; VACV Venus inh: -17.5%; Lassa entry inh: inconclusive

What do the screens show for `COc1ccc(-c2nc3ccc(Br)cn3c2Cc2cccc(Cl)c2)cc1OC`?
HCMV inh: inconclusive; Vaccinia mCherry: 15.1%; FMDV inh: -15.3%; VACV Venus inh: 4.9%

What do the screens show for `CN1CCc2c(sc(NC(=O)CSc3ccc(F)cc3)c2-c2nc3ccccc3s2)C1`?
HCMV inh: -16.4; Vaccinia mCherry: -7.6%[7.34 µM]; FMDV inh: -10.7%; VACV Venus inh: -14.5%[7.34 µM]; Lassa entry inh: 1.1%[46.1 µM]

What do the screens show for `COc1cccc(OCC(O)CN2CCC(CN3C(=O)c4cccc5cccc(c45)C3=O)CC2)c1` (stereo unspecified)?
HCMV inh: -65.3*; Marburg entry inh: inconclusive; Vaccinia mCherry: -22.8%; FMDV inh: inconclusive; VACV Venus inh: -23.5%; Lassa entry inh: inconclusive

How did N=c1oc2cc(O)ccc2cc1C(=O)Nc1ccc(Br)cc1 do in these assays?
HCMV inh: -90.5*; Marburg entry inh: inconclusive; Vaccinia mCherry: inconclusive; FMDV inh: -15.6%; VACV Venus inh: inconclusive; Lassa entry inh: inconclusive

Results for CCc1nc(-c2ccc(OC)c(OC)c2)cc2cc(OC)c(OC)cc12 ?
HCMV inh: 1.1; Marburg entry inh: -2.9%; Vaccinia mCherry: -8.4%; FMDV inh: -22.3%; VACV Venus inh: -6.8%; Lassa entry inh: -0.3%

What do the screens show for `COC1/C=C/C=C(\C)Cc2cc(O)c(Cl)c(c2)N(C)C(=O)CC(OC(=O)C(C)C)C2(C)OC2C(C)C2CC1(O)NC(=O)O2` (stereo unspecified)?
HCMV inh: -90.6*; Marburg entry inh: 9.7%; Vaccinia mCherry: -3.1%; FMDV inh: 0.0%; VACV Venus inh: inconclusive; Lassa entry inh: -24.4%

What do the screens show for `O=C(COC(=O)c1ccccc1)NCC1COc2ccccc2O1` (stereo unspecified)?
HCMV inh: 4.8; Vaccinia mCherry: inactive; FMDV inh: -10.0%; VACV Venus inh: -10.9%

What do the screens show for `O=C(Nc1nccs1)C1CC(=O)N(CCc2ccc(F)cc2)C1` (stereo unspecified)?
HCMV inh: -62.2*; Marburg entry inh: -12.3%[46.1 µM]; Vaccinia mCherry: -12.2%; FMDV inh: -13.9%; VACV Venus inh: -13.7%; Lassa entry inh: 25.9%[46.1 µM]

Results for Cc1ccc(S(=O)(=O)N2CCC(=O)N(C(COCc3cccc(C(F)(F)F)c3)C(C)C)CC2)cc1 (stereo unspecified) ?
Marburg entry inh: 13µM*; Vaccinia mCherry: inconclusive; FMDV inh: inconclusive; VACV Venus inh: inconclusive; Lassa entry inh: inconclusive

Results for CC(C)c1ccc(C(=O)NC(=S)NCc2cccnc2)cc1 ?
HCMV inh: -73.6*; Marburg entry inh: -18.9%; Vaccinia mCherry: -21.9%; FMDV inh: -26.6%; VACV Venus inh: -14.2%; Lassa entry inh: -20.7%

How did Cn1cc(C(=O)Cc2ccccc2)c2ccccc21 do in these assays?
HCMV inh: -67.1*; Marburg entry inh: -6.2%; Vaccinia mCherry: -15.6%; FMDV inh: 12.7%; VACV Venus inh: -7.9%; Lassa entry inh: 9.8%

Assay outcomes (PubChem BioAssay)
